The values below come from PubChem BioAssay AID624297 (National Center for Advancing Translational Sciences (NCATS), 2012).

Out of some 340,000 compounds screened, about 6,200 (1.8%) were called active. About 10% were inconclusive and are not listed. Calls come from the whole dose curve; as a rule, active = well fitted activation curve with a large enough effect; inconclusive = small, poorly fitted or top-dose-only effect; inactive = no such curve, though single readings can be large or run the other way. Shown is part of a subset that was picked to be rich in actives. Entries that show only a call come without a potency.
Potency is the fitted concentration of half-maximal effect.

A short description of the assay: A quantitative high throughput screen for small molecules that induce DNA re-replication in SW480 colon adenocarcinoma cells. Note: nearly all actives have a fitted effect of over 55% in size. The conditions noted are these: Hoechst DNA content imaging, 48 h; series mostly up to 46.1 µM. The source says: H Molecular Libraries Probe Production Network [MLPCN] NIH Chemical Genomics Center [NCGC] MLPCN Grant: Fast Track K99 CA136555 Assay Provider: Melvin DePamphilis, NICHD, NIH Assay Overview Eukaryotic cells normally restrict genome duplication to once per cell division. When this process is aberrant, DNA re-replication occurs when cells reinitiate DNA replication before the first round of replication is complete. DNA re-replication induces the DNA damage response, arrests cell proliferation, and triggers apoptosis. The cell cycle components cyclin A, Cdt-1, Cdc6 and geminin are critical regulators of this process and their misregulation results in DNA re-replication in normal and cancer cells. To identify compounds that induce re-replication in normal cells, an image-based assay was used to measure DNA content of nuclei, as detected by the fluorescent DNA binding dye, Hoechst. Cell nuclei were imaged by a fluorescence scanning plate imager and compounds that induce DNA re-replication were identified by the increase of nuclei with elevated fluorescence intensity
For screening, 250 cells in 5 uL/well were dispensed into black clear 1536-well plates (Aurora) using a solenoid-based dispenser. Following transfer of 23 nL compound or DMSO vehicle by a pin tool, the plates were incubated 48 hr at 37 C and 5% CO2. After addition of 1 uL/well Hoescht stain, the plates were incubated 40 min at 37 C, 5% CO2 and total intensity of fluorescent objects (nuclei) were enumerated by an Acumen Explorer Ex3 (TTP LabTech) fluorescence scanning plate imager (405 nm excitation, 500-530 nm emission). Keywords: NIH Roadmap, MLPCN, MLI, MLSMR, qHTS, NCGC, DNA replication, cancer
With `O=c1c2ccccc2nc(/C=C/c2ccco2)n1-c1ccccc1O`, the Potency is 20.6 µM (active).
For `CCC1(c2ccccc2)C(=O)NC(=O)N(C)C1=O` (stereo not given), the Potency entry was “inactive”.
On to `Cc1cc(C)c2c(c1)NP(=S)(c1ccccc1)N2` (stereo not given), for which the Potency result is “inactive”.
In the case of `CC1CCCN1CCC(C(N)=O)(c1ccccc1)c1ccccc1` (stereo not given), the Potency entry was “inactive”.
`O=C(N/N=C/c1ccc([N+](=O)[O-])o1)c1cc([N+](=O)[O-])cc([N+](=O)[O-])c1O`: the Potency entry was “inactive”.
For `COc1cc(-n2c(=S)[nH]c3ccc(C)cc3c2=O)c(Cl)cc1Cl`, the Potency was 18.4 µM (active).
As for `COc1ccc(C2CC(c3cccs3)=NN2c2nc(C)c(C(C)=O)s2)cc1OC` (stereo not given), the Potency was 14.6 µM (active).
For the compound `CC1CNCCN1c1ccc(Cl)cc1` (stereo not given), the Potency result was “inactive”.
For the compound `CCOP(=O)(OCC)C(Nc1cccc(C)c1)c1ccc(F)cc1` (stereo not given), the Potency result was “inactive”.
As to `C=C(C)C1(CCCC)C(=O)NC(=S)NC1=O`, the Potency entry was “inactive”.
Turning to `CN1CCCC(=C(c2cccs2)c2cccs2)C1`, the Potency entry was “inactive”.
Turning to `O=c1c2ccccc2nc(-c2ccco2)n1-c1ccc(Br)cn1`, the Potency entry was “inactive”.
For `COc1ccc2c(c1)NP(=S)(c1ccccc1)N2` (stereo not given), the Potency result was “inactive”.
With `CCN1C(=O)NC(=O)C2(CCCC2)C1=O`, the Potency result was “inactive”.
Take `CC(CC(C#N)(c1ccccc1)c1ccccc1)N1CCCCC1` (stereo not given): the Potency result was “inactive”.
As to `CC1([N+](=O)[O-])COP(=O)(Nc2ccc(F)cc2)OC1` (stereo not given), the Potency entry is “inactive”.
Turning to `C[C@]12CCC3C(CC[C@H]4[C@H](O)[C@H](O)CC[C@]34C)C1CCC2=O` (stereo not given in full), the Potency entry was “inactive”.
With `CC=C(C)C(=O)OC1CCN2CC=C(COC(=O)C(O)(C(C)OC)C(C)(C)O)C12` (stereo not given), the Potency entry is “inactive”.
Consider `O=c1c2ccccc2nc(-c2ccccc2)n1-c1ccccn1`, for which the Potency entry is “inactive”.
Regarding `CCC(C)n1c(O)c(/C=N/Nc2nc3c(c(=O)n(C)c(=O)n3C)n2C)c(=O)[nH]c1=S` (stereo not given), the Potency was 23.1 µM (active).
For the compound `O=C(Cc1ccccc1[N+](=O)[O-])N1CCN(Cc2ccc3c(c2)OCO3)CC1`, the Potency was 16.4 µM (active).
Then `CNC(C)[C@@H](O)c1ccccc1` (stereo not given in full), with “inactive”.
For the compound `CCC1(CC(C)c2ccccc2)C(=O)NC(=O)NC1=O` (stereo not given), the Potency entry is “inactive”.
Take `O=C1NC(=O)C(CCOc2ccccc2)(CCc2ccccc2)C(=O)N1`: the Potency result was “inactive”.
Consider `Cc1cc(-c2ccc(N)c(C)c2)ccc1N`, for which the Potency entry was “inactive”.
The entry for `CCC(=O)OC(Cc1ccccc1)(c1ccccc1)C(C)CN(C)C` (stereo not given) is “inactive”.
Then `Cc1cc(=O)oc2c(C)c(OCC(=O)N3CCN(Cc4ccc5c(c4)OCO5)CC3)ccc12`, with “inactive”; and `CC(=O)OC1C2(CC3N4C(=O)C5(CO)SSC4(CC31O)C(=O)N5C)OC(C)C(C)(C)C2=O` (stereo not given), with 0.461 µM (active).
In the case of `Cc1ncsc1CCCl`, the Potency result is “inactive”.
Regarding `C=CCN1CCC23c4c5ccc(O)c4O[C@H]2C(=O)CC[C@@]3(O)C1C5` (stereo not given in full), the Potency result is “inactive”.
As to `CCOC(=O)CC(SP1(=S)OCC2(CCCCO2)C(C2CCCCO2)O1)C(=O)OCC` (stereo not given), the Potency entry is “inactive”.
Then `Fc1ccc(N2CCN(Cc3ccc4c(c3)OCO4)CC2)cc1`, with “inactive”.
For `C[C@]12CCCCC1=CC(=O)C1C2CC[C@@]2(C)C1C[C@@H](F)[C@@H]2O` (stereo not given in full), the Potency entry was “inactive”.
Then `CC[N+]1(CCOC(=O)C(O)(c2ccccc2)c2ccccc2)CCCCC1`, with “inactive”; and `Cc1cc2ccccn2c1C(C[N+](=O)[O-])c1c(F)cccc1Cl` (stereo not given), with 7.31 µM (active); and `O=C(NCc1cccs1)c1ccc(Br)o1`, with “inactive”.
Turning to `CC1=CC(=Cc2sc3ccccc3[n+]2C)C=C(C)O1`, the Potency is 5.8 µM (active).
Turning to `CCC1(C)CC(CCNCc2ccc(N(C)C)cc2)(c2ccc(F)cc2)CCO1` (stereo not given), the Potency was 18.4 µM (active).
Then `Cc1cccc([C@H](C)c2cnc[nH]2)c1C`, with “inactive”; and `c1ccc2sc(SNC3CCCCC3)nc2c1`, with “inactive”; and `CCOC(=O)C1(c2ccccc2)CCN(CC(O)c2ccc(NC(C)=O)cc2)CC1` (stereo not given), with “inactive”.
For `CC[C@H]1CN2CCc3cc(OC)c(OC)cc3[C@@H]2C[C@@H]1C[C@H]1NCCc2cc(OC)c(OC)cc21`, the Potency was 0.291 µM (active).
Regarding `COc1ccc2c3c1O[C@H]1C[C@@H](O)C=C[C@@]31CCN(C)C2`, the Potency entry is “inactive”.
As for `CC1CC=CCC12C(=O)NC(=S)NC2=O` (stereo not given), the Potency entry is “inactive”.
Then `O=C1NC(=O)C(Cc2ccccc2)C(=O)N1`, with “inactive”; and `CC(C)(C)CC(=O)Nc1nnc(SCC(=O)NCc2cccs2)s1`, with “inactive”; and `CCOc1ccc(S(=O)(=O)NCc2ccc3c(c2)OCO3)cc1C`, with “inactive”.
Regarding `CCNC[C@H](O)c1cccc(O)c1`, the Potency entry is “inactive”.
For `O=C(CSc1ccccc1)Nc1ccc(C(=O)Nc2cccc(O)c2)cc1`, the Potency entry was “inactive”.
The entry for `Nc1ccc(Cc2ccc(N)c(Cl)c2)cc1Cl` is “inactive”.
